Assay results reported in ChEMBL document CHEMBL3988442, “University of Dundee, Small-Polar-MMV Screening Library” (2021).
Out of some 48,000 compounds screened, about 13,000 (27%) showed an effect of 50% or more. This is one part of the list.

tested on: Wolbachia pipientis; assay: Anti-Wolbachia Cell-Based Screen; format: functional; parameters: scale not given: in the data most compounds retested in dose-response had high values; conditions: 5 µM

SMILES | Percent Effect
COCc1nnn2c1CN(C(=O)c1c[nH]cn1)CCC2 | -0.6058%
O=C(CCc1ccccc1)Nc1ncccc1OC(F)F | -7.341%
CN(CCS(=O)(=O)c1cc(Cl)ccc1Cl)CC(N)=O | 6.108%
Cc1ccc(F)cc1-n1c(CCCN2CCOCC2)n[nH]c1=O | 109.2%
NC(=O)CCOc1nc(-c2ccccc2Cl)no1 | -3.331%
Cc1cnn(CC2CCCN2C(=O)c2nccnc2N)c1 (configuration not stated) | 124%
COCCO[C@H]1CCN(Cc2ccsc2)[C@H]1Cc1cccnc1.O=C(O)C(F)(F)F.O=C(O)C(F)(F)F | 103.2%
CC(Cn1ccnc1)NC1CCN(Cc2cccc(O)c2)CC1 (configuration not stated) | -6.042%
CC(C)N1CCC(c2cccc(C(=O)N(C)C)n2)CC1 | 126.2%
COc1cccc(CN(Cc2ccco2)Cc2cnc(C)n2C)c1.O=C(O)CC(O)(CC(=O)O)C(=O)O | 133.7%
CN(C)C(=O)c1cccc(C2CCN(c3ncccn3)CC2)n1 | 135.8%
Cc1ccc2[nH]c(CO[C@H]3CN(c4ccc(C#N)cn4)C[C@H]3F)nc2c1 | 0.4241%
Cc1nc(C)n(CC2CCCN2CCC(=O)N2CCCCC2)n1 (configuration not stated) | 145.3%
CC(C)N1CCC(CC(=O)NC(C(=O)O)c2ccc(F)cc2)CC1 (configuration not stated) | 7.704%
CC1CN(CC2CCCCC2)CCN1c1ccc2nncn2n1 (configuration not stated) | -9.658%
O=C(OC1CCC1)c1ncccc1OCC(F)(F)F | -10.44%
Cc1ccccc1-c1noc(CNc2ccc(F)cc2OCCO)n1 | 17.52%
COC(=O)C1CCN(C(=O)c2ccc(NS(C)(=O)=O)c(C)c2)CC1 | -4.777%
CSC(C)C(=O)N1CCN(CCO)CC1 (configuration not stated) | -9.9%
COc1ccc(CC(C)(O)CNC(=O)Cc2cccs2)cc1 (configuration not stated) | 5.181%
CC(C(=O)N1CCc2ccccc21)N1CCc2cncnc2C1 (configuration not stated) | 1.414%
Cc1cc(CN2CC[C@H]3OCC[C@@]3(C(=O)NCc3ccco3)C2)no1.O=C(O)C(F)(F)F | -7.292%

SMILES | Percent Effect
Cc1cc2c(cc1C)OC1(C=C2)CCN(CC(=O)N2CCOCC2)CC1 | 107.9%
CS(=O)(=O)NCC1CCCCN1C(=O)c1csc(-c2ccsc2)n1 (configuration not stated) | 11.05%
CCSCCn1c(=O)n(Cc2ccc(F)cc2)c2ncc(C(=O)O)cc21 | -21.36%
CC(C)(C)n1nc(C2CC2)cc1C(=O)NC1CCN(CC(N)=O)CC1 | 124.1%
CCCc1cc(C(=O)N(C)Cc2cnc3ccccc3n2)n(C)n1 | -19.21%
COCC(=O)N1CCc2nc(C(=O)Nc3cccnc3)sc2CC1 | 1.921%
Cc1cccc(CN2CCC(c3nnsc3S(C)(=O)=O)CC2)c1 | 168.1%
O=S1(=O)c2cccnc2OC(COc2ccccc2)CN1CC1CC1 (configuration not stated) | 113.6%
COCCn1c2c(ccc1=O)CC(NC(=O)c1cscn1)CC2 (configuration not stated) | -30.94%
N#Cc1ccc(N2CCN(c3cnccn3)CC2)cc1C(F)(F)F | -11.21%
CC(CCNC(=O)N1CCC1)N(C)C(=O)OC(C)(C)C (configuration not stated) | -2.382%
CS(=O)(=O)NCC1OCCc2cn(CC3CC3)nc21 (configuration not stated) | -2.199%
Cn1ccnc1CN1CCN2C[C@H](Oc3ccccc3)C[C@H]2C1.O=C(O)C(F)(F)F.O=C(O)C(F)(F)F | -6.794%
CN(C)S(=O)(=O)Nc1ccc(Oc2ccc3c(c2)OCO3)cc1 | 102.4%
O=C(NCCCn1ccnc1)c1csc2c1CCCC2 | 4.867%
CCCN1C[C@H]2CC[C@@H]1CN(Cc1ccc(Cn3cccn3)cc1)C2 | -13.63%
COc1cccc(CN2CCC(c3cc(O)nc(C)n3)C2)c1.O=C(O)CC(O)(CC(=O)O)C(=O)O (configuration not stated) | -8.452%
O=C1COC2(CCN(c3ncccn3)CC2)CN1c1ccsc1 | 18.21%
Cc1cc(CN2CCN(C(=O)C3CCC3)[C@@H]3CS(=O)(=O)C[C@@H]32)ccc1F | -7.739%
CC(=O)c1cc(CN2C[C@@H](CN3CCC(O)CC3)[C@@H](CO)C2)n(C)c1 | 12.27%
Cc1cccc(N2CC[C@H]3[C@H](CO[C@@H]3CN(C)Cc3ccco3)C2)n1.O=C(O)C(F)(F)F.O=C(O)C(F)(F)F | 52.12%
CC(=O)N[C@@H]1CN(Cc2ccccc2C(=O)O)C[C@H]1C(C)C | -2.27%

SMILES | Percent Effect
O=C(NCc1nc(C2CC2)no1)N1CCOC(c2ccccc2)C1 (configuration not stated) | -16.91%
CNC(=O)CC1CCN(C(=O)NCC2(c3ccccc3F)CC2)CC1 | 17.39%
CCCn1[nH]cc/c1=N\C(=O)CN1CCCC1Cn1cccn1 (configuration not stated) | -1.433%
Cc1ncsc1CCN1CCC(N(C)Cc2noc(C(C)C)n2)C1 (configuration not stated) | 6.438%
COCCN(Cc1ccncc1)C(=O)CCSCc1ccc(F)cc1 | -3.369%
CN1CCOC(CNCc2csc(C3CCCC3)n2)C1 (configuration not stated) | 96.75%
CCOC(=O)c1coc(N2CCC(C(C)N3CCCC3)CC2)n1 (configuration not stated) | 0%
CC(C)NC(=O)c1nc2c(s1)CCCN2Cc1ccccc1 | -9.51%
CC(=O)NCCNC(=O)NCCc1c(C)cc(C)cc1C | -0.992%
CNC(=O)[C@H]1C[C@@H]2CCN(CCc3ccccc3)C[C@@H]2O1.O=C(O)C(F)(F)F | -33.06%
O=C(O)C(F)(F)F.O=S(=O)(c1ccc(F)cc1)N1CC[C@H]2[C@H]1CCN2c1ncccn1 | 5.126%
CCn1ccnc1CN1CCN(c2ncnc3ccccc23)CC1 | 5.306%
O=C(c1ccc(Cn2cc(Br)cn2)cc1)N1CCOCC1 | -22.08%
O=C(c1cc(-n2cccn2)ccn1)N1CCOc2ccc(F)cc21 | 11.86%
N[C@@H]1CCN(Cc2ccccc2CS(=O)(=O)c2ccccc2)C[C@H]1O | -11.48%
CC(NC(=O)NCC1(c2ccc(Cl)cc2)CC1)c1nncn1C (configuration not stated) | 123.5%
CC(C)c1cc(CN2CCC(N)CC2)no1 | 118.3%
Clc1cccc2c1CCN(Cc1nc(CC3CC3)no1)C2 | -15.7%
COc1ccc(-n2nc(C(C)C)nc2COC(C)C)cc1 | -17.3%
Cl.O=C(CCC1CCCC1)NCCn1nc(C2CCNC2)c2nccnc21 (configuration not stated) | -7.206%
O=C(c1cccc2cccnc12)N1CCCN(c2cccnn2)CC1 | 11.56%
O=C(COc1ccccc1)N(Cc1ccncc1)C1CC1 | -3.212%

SMILES | Percent Effect
Cc1nc(C)n(CC2CN(CCCOc3ccccc3C)CCO2)n1 (configuration not stated) | -2.427%
CCN(CC)C1(Cc2cc(COC)on2)COC1 | -6.864%
CCCN(CCC)S(=O)(=O)N(C)Cc1ccncc1 | 3.881%
CCS(=O)(=O)N1CC(c2nc(-c3cccs3)no2)C1 | 0.556%
COc1ccc2c(c1)nc1n2[C@@H](CNCc2ccccc2)COC1 | -7.543%
N#Cc1ccc(N2CCN(c3ccc4nncn4n3)CC2)nc1 | -1.975%
O=C(Nc1cc(-c2cccnc2)no1)C1CCCCC1 | -34.68%
CN1CCCC[C@@H]2[C@H]1[C@@H](c1ccccc1)CCN2C(=O)c1cccnc1 | 94.07%
Cc1csc2c(=O)n(C(C)Cc3cccnc3)cnc12 (configuration not stated) | 4.44%
CC(=O)N1CCN(C(=O)C(C)Nc2ccc3ncsc3c2)CC1 (configuration not stated) | -9.61%
COc1ccc(N(C(=O)c2ccc(C)nc2)C(C)C)cc1F | -11.04%
CC(C(=O)N1CCN(c2cnccn2)CC1)n1cncn1 (configuration not stated) | -0.9189%
Cc1noc(C)c1CSCc1csc(CS(C)(=O)=O)n1 | 94.77%
CCc1nc(C(=O)N2CCCC2)nn1-c1ccccc1Cl | 13.32%
CCN(CC(C)C#N)C(=O)CNc1cc(Cl)ccc1C(N)=O (configuration not stated) | 109.4%
CSc1ccc(C(CNC(C)=O)N2CCc3sccc3C2)cc1 (configuration not stated) | 95.64%
O=C(O)C(F)(F)F.O=C(c1cccnc1)N1CCC2(CCN(C(=O)N3CCCC3)CC2)C1 | 121.5%
Cc1cc(C(=O)NC2(c3cccc(F)c3)CCOCC2)no1 | -27.95%
CCN(CC)CCNC(=O)CCc1c(C)nn(-c2ccccc2Br)c1C | 111.1%
COCCC(=O)N1CC2(CCN(Cc3ccccc3Cl)CC2)C1.O=C(O)C(F)(F)F | 7.796%
CN1CCC(CNC(=O)NCc2ccc(N(C)C)cc2)CC1 | -5.904%
COc1c(CNC(C)C(=O)NC2CCCC2)c(C(C)C)nn1C (configuration not stated) | -36.61%

SMILES | Percent Effect
Cc1cccc(C(C)(C)CNc2cn[nH]c(=O)c2Cl)c1 | 26.78%
COc1cc(CNC2CCc3nc(C)nn3C2)cc2c1OCO2 (configuration not stated) | 104.6%
CNC(=O)CN1CCC(c2cc(OC)cc(OC)c2)C1 (configuration not stated) | 8.564%
COc1cc(F)cc(CNC(=O)Nc2ccn(CC(F)F)n2)c1 | -8.907%
Cc1oc(C(C)C)cc1C(=O)N1C[C@H]2CC[C@@H]1CN(c1ncccn1)C2 | 6.387%
COCc1n[nH]c2c1CN(C(=O)c1ccncc1)C2.O=C(O)C(F)(F)F | -2.458%
COC(=O)C1CCCN1C(=O)c1ccc(Br)cc1F (configuration not stated) | 19.55%
CCC(CNC(=O)COC)Oc1cccc(F)c1 (configuration not stated) | -17.35%
Cc1nc(CCNc2ccc(-c3nc(C)c(C)c(=O)[nH]3)cn2)cs1 | 1.722%
Cc1cc(CN(CCO)c2ccc(Br)cc2)on1 | -2.085%
Cn1cccc1C(=O)N1CCCC2(CCCN2Cc2cccnc2)C1 (configuration not stated) | 0.2442%
CC1CCN(c2ncc3c(n2)CN(c2ccc4c(c2)OCO4)C3=O)CC1 | -9.746%
Cc1cnc(NC(=O)c2cccc(CN(C)Cc3ccno3)c2)s1 | 0.9625%
CC(=O)NC1CCCN(C(=O)NCc2cccnc2)C1 (configuration not stated) | 121%
CC(C)NC(=O)c1nnn(-c2cccc(C(F)(F)F)c2)c1N | 5.987%
c1ccn2cc(CN3CCCC(c4ccn[nH]4)C3)nc2c1 (configuration not stated) | 9.447%
CN(CCn1ccc2ccccc21)C(=O)Cc1nnn[nH]1 | -2.882%
Nc1ncc(-c2ccc(Cl)cc2)c(C2CCCNC2)n1 (configuration not stated) | 110.4%
Cn1cc(C2(C)CN(C(=O)COc3ccccc3F)CCO2)cn1 (configuration not stated) | -6.052%
